Most compounds without a hit are left out; they make up all but 19% or so of the library.
TDP1 cell CPT: qHTS for Inhibitors of human tyrosyl-DNA phosphodiesterase 1 (TDP1): qHTS in cells in presence of CPT; chicken DT40 Tdp1-/-;hTDP1 cells + 20 nM CPT, ATP luminescence, 48 h; Potency, µM (series often up to 46.2 µM), inactives show at the top dose activity change, negative = growth inhibition, hits mostly inhibitors; 12% of 420,000 active; AID 686979, 2013; note: potency is the fitted concentration of half-maximal effect; % is set by controls: 0 for no effect and ±100 for the full control effect; nearly all actives have a fitted effect of over 55% in size
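Cell growth measured by CellTiter-Glo luminescence after a minimum 48 h, 37 C compound exposure with 20 nM CPT in Tdp1-knockout DT40 cells stably expressing hTDP1, seeded 400/well; qHTS titration format.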
IL-1B inflam inh: qHTS for Inhibitors of Inflammasome Signaling: IL-1-beta AlphaLISA Primary Screen; 4.7% of 360,000 active; activity change, % at 57.5 µM; THP-1 LPS/ATP IL-1B secretion, AlphaLISA, 16 h; hits give low values; in the data active = activity change below about -50%; inconclusive = mostly about -30% to -49%; note: % is set by controls: 0 for no effect and ±100 for the full control effect
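THP-1 cells pretreated 1 hr with compounds (up to 57.5 uM final), then stimulated with LPS (250 ng/mL final) plus ATP (1.25 mM final); secreted IL-1B measured by AlphaLISA after 16 hr, decreased signal indicating inhibition.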
TDP1 block: qHTS Assay for Inhibitors of Tyrosyl-DNA Phosphodiesterase (TDP1). Tyrosyl-DNA phosphodiesterase 1 (Homo sapiens), Q9NUW8. recombinant TDP1, AlphaScreen DNA substrate cleavage. Potency, µM (highest dose often 130 µM), inactives show at the top dose activity change, negative = inhibition, actives largely listed as inhibitors. 0.28% of 350,000 active. AID 485290, 2010; note: potency is the fitted concentration of half-maximal effect; % is set by controls: 0 for no effect and ±100 for the full control effect; nearly all actives have a fitted effect of over 40% in size
Target sequence (Q9NUW8 whole entry, looked up): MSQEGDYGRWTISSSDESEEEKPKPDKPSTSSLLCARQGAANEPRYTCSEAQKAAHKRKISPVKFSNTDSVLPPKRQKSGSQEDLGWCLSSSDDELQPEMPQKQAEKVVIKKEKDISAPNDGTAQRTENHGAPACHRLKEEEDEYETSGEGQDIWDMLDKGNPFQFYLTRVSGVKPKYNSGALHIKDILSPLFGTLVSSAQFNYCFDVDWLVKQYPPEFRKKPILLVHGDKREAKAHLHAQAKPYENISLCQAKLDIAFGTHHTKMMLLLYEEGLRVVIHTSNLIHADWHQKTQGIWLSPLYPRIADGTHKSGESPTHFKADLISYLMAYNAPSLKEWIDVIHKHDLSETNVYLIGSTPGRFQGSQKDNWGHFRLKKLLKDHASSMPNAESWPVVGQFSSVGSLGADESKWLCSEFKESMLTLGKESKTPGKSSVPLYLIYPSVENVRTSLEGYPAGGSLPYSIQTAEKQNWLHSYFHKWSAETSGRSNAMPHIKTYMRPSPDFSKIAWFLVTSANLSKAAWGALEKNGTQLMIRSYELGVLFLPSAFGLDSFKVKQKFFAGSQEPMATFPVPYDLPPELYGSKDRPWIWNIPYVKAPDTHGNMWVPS
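E. coli-derived human Tdp1, 1 nM final. Cpd preinc 15 min RT; substrate 15 nM final, 5 min RT; AS bead mix 10 ug/ml final, 10 min RT. Signal loss = tyrosine-FITC cleavage. No-enzyme wells = max signal.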
TDP1 cell noCPT: qHTS for Inhibitors of human tyrosyl-DNA phosphodiesterase 1 (TDP1): qHTS in cells in absence of CPT; DT40 Tdp1-/- hTDP1 cells, no CPT, ATP luminescence, 48 h; Potency, µM (top dose mostly 46.2 µM), inactives show top-dose activity change, negative = growth inhibition, usual class: inhibitors; 15% of 420,000 active; note: potency is the fitted concentration of half-maximal effect; % is set by controls: 0 for no effect and ±100 for the full control effect; nearly all actives have a fitted effect of over 55% in size
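No-CPT arm: Tdp1-/-;hTDP1 DT40 cells (400/well) plus compounds, incubated ≥48 hr at 37 °C. Readout CellTiter-Glo luminescence.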
TGFb inhibitor: qHTS for Inhibitors of TGF-b; HepG2 CAGA-GFP TGF-b/SMAD3 reporter, GFP fluorescence, 18 h; TGF-beta stimulated, 500 pg/mL final; Potency, µM (series often up to 46.1 µM), for inactives: top-dose activity, negative = inhibition, hits mostly inhibitors; 1.2% of 410,000 active; AID 588855, 2011; note: potency is the fitted concentration of half-maximal effect; % is set by controls: 0 for no effect and ±100 for the full control effect; nearly all actives have a fitted effect of over 65% in size
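Per well, imaged GFP fluorescence of HEPG2 CAGA-GFP cells gives the signal; cells get compound, then TGF-beta (500 pg/mL final), 18 h at 37 degrees C; %Activity versus -TGF-beta and +DMSO controls.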
HepG2 tox: qHTS for Inhibitors of TGF-b: Cytotox Counterscreen; HepG2 CAGA-GFP viability, ATP luminescence, 18 h; Potency, µM (titrated, usually from 46.1 µM), without a hit: at the top dose activity change, negative = cytotoxicity, most hits filed as cytotoxic; 0.76% of 410,000 active; note: potency is the fitted concentration of half-maximal effect
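HepG2 CAGA-GFP cells (1000/well, DMEM with 1% FBS) received compound, then TGF-beta at 500 pg/mL final, and were incubated 18 hours at 37 degrees C. Viability was read by CellTiter-Glo luminescence. Media-only wells were set as complete cell-killing and DMSO as no toxicity.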
Active calls of the source: *; u = inconclusive; x = no result shown; [ ] = remark or other dose. Unless noted, calls come from the whole dose curve; as a rule, active = well fitted curve in the direction sought with a large enough effect; inconclusive = small, poorly fitted or top-dose-only effect, or another doubt; inactive = no such curve, though single readings can be large; an effect the other way counts as inactive or inconclusive.

SMILES	TDP1 cell CPT	IL-1B inflam inh	TDP1 block	TDP1 cell noCPT	TGFb inhibitor	HepG2 tox
Cc1ccc(C)c(N2CCN(c3ncccc3[N+](=O)[O-])CC2)c1	17.0%	-50.9*	x	-25.8%	u	-23.7%
O=C1CSC(=S)N1/N=C/c1cccnc1	14.6µM*	-4.1	x	u	-12.6%	-3.0%
O=C(NCC1CCCO1)c1ccc(S(=O)(=O)N2CCC(c3nc4ccc(Cl)cc4[nH]3)CC2)cc1 (centres undefined)	25.9µM*	-26.6	2.4%	23.1µM*	u	-33.2%
COc1ccc(CCCNC(=O)C2Cc3c(-c4cccc(NC(C)=O)c4)ccnc3O2)cc1 (centres undefined)	5.8µM*	31.2	x	3.66µM*	u	-6.4%
O=S1(=O)N=C(Oc2ccc(Cl)cc2)c2ccccc21	x	x	-1.5%	x	x	x
COc1ccc(-c2ccc(-c3cc(=O)oc4cc(OC)c(OC)c(OC)c34)cc2)cc1F	18.4µM*	-17.6	-2.8%[56.1 µM]	23.1µM*	30.8%	29.6%
N#Cc1nc(-c2ccc(OCc3ccc(Cl)cc3)cc2)oc1N1CCCCC1	-24.2%	x	6.0%	u	-0.9%	-8.6%
CCOc1ccc(C(=O)NC(=S)Nc2ccc(NC(=O)CC)cc2)cc1[N+](=O)[O-]	-14.0%	0.0	2.4%	-21.6%	-17.9%	-4.8%
CC(=O)c1cccc(NC(=O)Cn2c(=O)oc3cc(S(=O)(=O)NC4CCCC4)ccc32)c1	u	x	-6.8%	u	u	4.9%
Cc1cc(=O)n2c3ccccc3n(CC(O)CN3CCN(Cc4ccccc4)CC3)c2c1C#N (centres undefined)	11.6µM*	-18.1	x	11.6µM*	u	-23.8%
Nc1ncnc2n[nH]c(Nc3ccc(F)cc3)c12	x	x	10.8%	x	x	x
Nc1nc(CN2CCN(C(c3ccccc3)c3ccccc3)CC2)nc(Nc2ccccc2)n1	u	-21.6	8.0%	23.1µM*	u	-36.3%
CCOc1cc2sc(N3CCC(C(=O)NCCCN4CCCC4=O)CC3)nc2cc1Br	u	9.3	5.3%	u	u	-39.8%
Fc1ccc(C2C3=C(Nc4ncnn42)c2ccccc2OC3c2ccncc2)cc1 (centres undefined)	-0.3%	-55.3*	5.0%	u	u	-9.1%
CCCCN(CC)S(=O)(=O)c1ccc(C(=O)N=c2sc3cc(NC(C)=O)ccc3n2C)cc1	8.2µM*	-6.5	0.0%	16.4µM*	-3.5%	-61.9%
CC(CCc1ccc(O)cc1)N1CCC(Oc2ccc(C(=O)N3CCCC3)cc2)CC1 (centres undefined)	7.1%	-5.6	1.9%	-4.3%	12.9%	-8.4%
C(=N\Nc1nc2ccccc2s1)/c1ccco1	-24.0%	u	-3.1%	u	-3.9%	4.6%
COc1ccc(Cl)cc1NC(=O)CN(C)C(=O)CN1C(=O)NC(C)(c2ccc3ccccc3c2)C1=O (centres undefined)	u	-52.9*	x	14.6µM*	u	-9.1%
O=C(Cn1cnc2c(nnn2Cc2ccc(Cl)cc2)c1=O)N1CCN(c2ccccc2)CC1	18.4µM*	-10.3	x	20.6µM*	u	-27.8%
Cc1cc(NC(=O)CN2C(=O)S/C(=C\c3ccccc3)C2=O)no1	-12.2%	-4.9	-3.0%	-8.1%	u	-53.2%
Cc1ccc(C)c(NC(=O)CCS(=O)(=O)c2cccc3nsnc23)c1	-11.5%	x	5.9%	-8.1%	-1.6%	-13.5%
O=C1CC[C@H](OCc2ccccc2)CCN1[C@H](CSc1ccccc1)Cc1ccccc1	-26.8%	-8.3	x	u	u	-25.0%
Cc1cc(=O)[nH]c(SCC(=O)N2CCN(C(c3ccccc3)c3ccccc3)CC2)n1	18.4µM*	-10.6	7.7%	u	u	-3.1%
Cc1cc(C)cc(NC(=O)CN2C(=O)c3ccccc3Sc3ccc(C(=O)N4CCCC4)cc32)c1	u	x	4.7%	u	-16.0%	-18.8%
C=C(C)CNC(=S)N=Nc1c(O)[nH]c2ccc([N+](=O)[O-])cc12	4.11µM*	12.0	5.1%	4.61µM*	u	2.1%
SMILES	TDP1 cell CPT	IL-1B inflam inh	TDP1 block	TDP1 cell noCPT	TGFb inhibitor	HepG2 tox
CCCC[C@@H]1C[C@H]1C(NC(=O)c1ccc(C(F)(F)F)cc1)c1ccc(C(=O)OC)cc1 (some centres undefined)	x	x	-2.1%	x	x	x
O=C(Nc1ccccc1F)c1cc(S(=O)(=O)N2CCOCC2)ccc1N1CCOCC1	-7.7%	-13.5	-9.7%	-20.4%	u	5.6%
N#C/C(=C\c1ccc(N2CCOCC2)cc1)c1ccccc1	20.6µM*	u	8.0%	14.6µM*	-0.4%	-6.6%
CC(C)CN(C(=O)COC(=O)CCSc1ccc(Cl)cc1)c1c(N)n(Cc2ccccc2)c(=O)[nH]c1=O	u	1.8	x	18.4µM*	-1.6%	9.4%
COc1ccc(S(=O)(=O)c2c(SC)nn(CC(=O)Nc3ccc(C)c(Cl)c3)c2N)cc1	25.9µM*	x	7.9%	25.9µM*	7.08µM*	5.5%
Nc1ccccc1-c1nc2ccccc2s1	10.3%	41.7	u	2.0%	-23.2%	-7.8%
Cc1cccc(CNS(=O)(=O)c2ccc3[nH]c(=O)ccc3c2)c1	u	x	2.2%	-17.9%	5.3%	-4.2%
Nc1cc2sc(-c3ccc(C(=O)O)cc3)nc2cc1Cl	8.2µM*	10.1	x	u	-16.8%	-61.2%
COc1ccccc1CNc1nc(NCc2ccc(NC(C)=O)cc2)c2sccc2n1	u	-9.3	x	-29.2%	17.8µM*	-78.4%
COc1cc(C(=O)Nc2ccc(C(=O)c3ccncc3)cc2)cc(OC)c1OC	14.6µM*	-14.6	x	23.1µM*	-4.0%	-1.2%
O=C(NC1CCC(n2cc(C(=O)NC3CC3)nn2)CC1)C(=O)c1ccccc1 (centres undefined)	-11.7%	x	x	-3.7%	x	x
CCCCCCn1cc(CN2CC(N3CCCCC3)CS2(=O)=O)nn1 (centres undefined)	-4.5%	-19.5	x	-18.6%	x	x
Cc1cccc(OCC(=O)OCc2cc(=O)n3nc(C4CC4)sc3n2)c1	-22.0%	x	-0.6%	-0.5%	32.1%	-0.1%
Cn1c(=O)c2c(nc(N3CCCCCC3)n2Cc2cccc3ccccc23)n(C)c1=O	u	11.3	7.7%	25.9µM*	15.5%	9.7%
CC(=O)c1cccc(S(=O)(=O)N2CCC(c3nc4ccccc4[nH]3)CC2)c1	-21.0%	-8.0	-0.3%	-14.9%	-4.4%	4.9%
Cc1cccc(C)c1OCC(O)CNC(C)c1ccccc1 (centres undefined)	3.66µM*	u	x	5.17µM*	u	-31.8%
CCN(CC(O)CON=C1c2ccccc2-c2ccccc21)S(=O)(=O)c1ccc(Cl)cc1 (centres undefined)	20.6µM*	-62.4*	-1.1%	14.6µM*	0.0%	-47.3%

Screens from PubChem BioAssay.
